# PubChem BioAssay (NCI)
# Compounds without any hit were thinned out: in the full panel of roughly 83,000, 20% have a hit.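 Testing used 96-well plates and a 48-hour single-concentration exposure. Example: -40 means 40% of the starting cells died.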 A number with no mark means an inactive call. Active and inactive are the calls of the source. How the source made its calls: active means growth percent below 10; inactive means the rest.
# Test system: MDA-MB-468 breast
# Assay: NCI-60 one-dose screen, 48 h (100 = growth as untreated, 0 = no growth, -100 = all killed)
# Conditions: 10 µM unless noted
row,SMILES,growth
1,CCOC(=O)C1=C(C)N=c2s/c(=C\c3cc(Cl)ccc3O)c(=O)n2C1c1ccc(OC)cc1 (centres undefined),94.8%
2,C=C(C)C1CCC(=C)C2CCC3(C)OC12/C=C(/COC(C)=O)CCC3O (centres undefined),115%
3,COc1ccc(Nc2nc(N)nc3c2CCc2occc2-3)cc1,101%
4,O=C1NC(c2ccc(F)cc2)N=C2C(c3ccccc3)=NOC12 (centres undefined),103%
5,COc1ccc(/C=C2\C(=O)N=C3N2NC(c2cc(Br)ccc2O)C=C(C)N3c2ccccc2)cc1 (centres undefined),90.7%
6,CCNc1ccc2ccccc2c1N=Nc1ccc(N=Nc2ccccc2)cc1,104%
7,CSCCC(C(=O)O)N1C(=O)/C(=C/c2ccc(O)c(O)c2)SC1=S (centres undefined),100%
8,C[C@H]1O[C@@H](O[C@H]2[C@@H](O)C[C@H](O[C@H]3[C@@H](O)C[C@H](O[C@H]4CC[C@]5(C)C6CC[C@]7(C)[C@@H](C8=CC(=O)OC8)CC[C@]7(O)C6CC[C@@H]5C4)O[C@@H]3C)O[C@@H]2C)C[C@H](O)[C@@H]1O (some centres undefined),-60% (active)
9,COC(=O)OC1C(O[C@H]2C[C@H]3[C@@H]4CC=C5C[C@@H](O)CC[C@]5(C)[C@H]4CC[C@]3(C)[C@H]2[C@H](C)C(=O)CCC(C)C)OCC(O)C1OC1OCC(O)C(O)C1OC(=O)c1ccc(OC)cc1 (some centres undefined),-22.8% (active)
10,CS(=O)(=O)Nc1cc(-c2ccc3ncnc(Nc4cccc(Cl)c4F)c3c2)cnc1Cl,-18.4% (active)
11,N#CC1=C(N)Oc2c(sc3c(F)cccc23)C1c1ccc(Cl)cc1 (centres undefined),-42.2% (active)
12,O=C(CN1CCN(c2cc(=O)n(-c3ccccc3)c3ccccc23)CC1)Nc1ccc([N+](=O)[O-])cc1,62.1%
13,CC1=NN(c2cccc(Cl)c2)C(=O)/C1=C\c1cn(-c2nc(N3CCOCC3)nc(N3CCOCC3)n2)c2ccccc12,95.9%
14,Cc1c(NCC(=O)Nc2nc3ccccc3[nH]2)c(=O)n(-c2ccccc2)n1C,106%
15,CC(C)N(CCOC(=O)Nc1ccccc1Cl)C(C)C,104%
16,Nc1ccc2ccc(NS(=O)(=O)N3CCCCC3)cc2c1,7.79% (active)
17,COc1ccc(-c2c(C(N)=O)c(N)n(Cc3nc4ccccc4[nH]3)c(=O)c2C#N)c(OC)c1,99.2%
18,N#Cc1ccc(OC(=O)Nc2cc(Cl)cc(Cl)c2)cc1,-16.4% [100 µM] (active)
19,O=C(CCCCCCSc1nc(-c2ccccc2)cc(-c2ccc(Cl)cc2)n1)NO,4.78% (active)
20,C/C(=N\NC(=O)CSc1nc2ccccc2c(=O)n1CCc1ccc(S(N)(=O)=O)cc1)c1ccc(Br)cc1,84.1%
21,CCn1c2ccc(O)cc2c2c(C)c3c[n+](C)ccc3c(C)c21,-31.2% (active)
22,COc1ccc2nc(-c3ccc(-c4noc(-c5cc(OC)c(OC)c(OC)c5)n4)cc3)[nH]c2c1,68.2%
23,CN1CCN(CCCOc2ccc3ncnc(Nc4ccc(Oc5cccc(F)c5)c(Cl)c4)c3c2)CC1,-66% (active)
24,O=C(O)C(=O)O,94.8%
